Results: PubChem BioAssay AID651994 (Sanford-Burnham Center for Chemical Genomics, 2013)
Screen size: about 2,500 compounds; about 790 (32%) were called active. The list is a sample of the results. Unmarked numbers belong to inactive results.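 Rule for the calls: active = mean cytotoxicity at 5 µM above about 25% (limit read from the data); inactive = the rest.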

Test: cell viability loss, Sufu-null reporter line – ATP luminescence, single concentration, cytotoxicity control for Gli-SUFU antagonist project, confirmation (AID 651994);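 note: cells exposed to compound overnight for roughly 16 to 18 hours; plate controls were DMSO wells with cells for no effect and medium without cells for full effect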
Settings: Sufu-KO-LIGHT cells cytotoxicity, at 5 µM, active compounds read high

| SMILES | cytotoxicity |
| --- | --- |
| Cc1ccc(S(=O)(=O)NC(C)C(=O)Nc2ccccc2C(=O)N2CCCC2)cc1 (stereo not drawn) | 12.8% |
| CN(NC(=O)c1ccccc1F)c1nc(C(F)(F)F)nc2ccccc12 | 56.2% (active) |
| c1ccc(-n2nnnc2N2CCOCC2)cc1 | 10.1% |
| O=C(NC1CCN(C(=S)Nc2ccc(Cl)cc2)CC1)C1CCCCC1 | 2.7% |
| Cc1ccc(-c2nc(CSCC(=O)NC3CCN(Cc4ccccc4)CC3)c(C)o2)cc1 | 12% |
| O=C(O)CCCn1cc(NC(=O)COc2cccc(Cl)c2)cn1 | 11.7% |
| Cc1onc(-c2ccccc2)c1C(=O)Nc1ccccc1C#N | 7.65% |
| CC(C)C(=O)Nc1nnc(SCC(=O)N2C(C)CCCC2C)s1 (stereo not drawn) | 1.96% |
| CC(C)c1ccc(OCC(O)CN2CCN(c3ccccn3)CC2)cc1 (stereo not drawn) | 9.73% |
| CC(=O)c1c(C)[nH]c(C(=O)OCC(=O)Nc2sc3c(c2C#N)CCCC3)c1C | 17.2% |
| CCN(CC)S(=O)(=O)c1ccc(Cl)c(C(=O)NC(C)C(c2cccs2)N2CCCC2)c1 (stereo not drawn) | 13.4% |
| COc1ccc(OC)c(/C=N/NC(=O)c2ccc[n+](CC(=O)c3ccccc3)c2)c1 | 26.3% (active) |
| CCN1/C(=C/C(=S)Nc2ccccc2)Sc2ccccc21 | -1.08% |
| COc1ccc(NS(=O)(=O)c2ccc(N3CCN(CCO)CC3)c([N+](=O)[O-])c2)cc1 | 16.4% |
| COc1ccccc1CNC(=O)C1CCN(c2nc3ccccc3o2)CC1 | 17.9% |
| CCN(CC(=O)Nc1cc(Cl)ccc1C)C(=O)CSCc1ccc(C)cc1 | 6.16% |
| CC(C)(CNC(=O)c1ccc(Cl)c(S(=O)(=O)N2CCc3ccccc3C2)c1)N1CCOCC1 | 17.5% |
| CCC(Cc1ccccc1)NC(=O)C1CCCCC1 (stereo not drawn) | 9.02% |
| C=CCNC(=S)/N=c1/ccccn1Cc1ccccc1 | 22.1% |
| CN(c1ccc2nc3ccccc3c(=O)n2n1)C1CCCCC1 | 84.2% (active) |

| SMILES | cytotoxicity |
| --- | --- |
| COc1ccccc1C1C2=C(COC2=O)Nc2cc3c(cc21)OCO3 (stereo not drawn) | 50.9% (active) |
| CCOC(=O)c1cnc(Nc2nc3ccccc3o2)nc1CSC(=S)N1CCCCC1 | 20.4% |
| COc1ccc2c(C)cc3nnnn3c2c1 | 27% (active) |
| CCOC(=O)c1ccc(NC(=O)Cn2cnc3cc(C)c(C)cc32)cc1 | 24.9% |
| NC(N)=Nc1nc(-c2ccccc2)c2cc(Cl)ccc2n1 | 27.1% (active) |
| C=CCOC(=O)C1=C[C@@H](c2ccc3c(c2)OCO3)C[C@@H](OCCCCO)O1 | 2.89% |
| CC1(C)CC(=O)c2c(n(S(=O)(=O)c3ccccc3)c3ccc(NS(=O)(=O)c4ccccc4)cc23)C1 | 23.1% |
| CN1C(CC(=O)Nc2ccc(Br)cc2)c2ccccc2CC1(C)C (stereo not drawn) | 15.7% |
| CCOc1ccc(-n2c(O)c(/C=N/Nc3nc(C)cc(C)n3)c3ccccc3c2=O)cc1 | 17.6% |
| CCC1CCCCN1CCCNC(=O)Cn1nc(-c2ccccc2)ccc1=O (stereo not drawn) | 20.3% |
| C=CCC1(CC=C)CCCN1C(=O)c1cc(COc2ccc(-n3cncn3)cc2)on1 | 36.4% (active) |
| COC(=O)c1ccc(CSc2nnc(N)s2)o1 | 21.4% |
| CC[n+]1c(C)n(-c2ccccc2)c2ccc(NC(C)=O)cc21 | 29% (active) |
| CCc1c(C)nc2cc(C)[nH]n2c1=O | 10.3% |
| C=CCOc1nc2c(c(=O)n(C)c(=O)n2C)n1Cc1ccc(Cl)cc1Cl | 26.7% (active) |
| Cc1ccc(NC(=O)CN(C)CC(=O)Nc2cccc(F)c2)cc1[N+](=O)[O-] | 29% (active) |
| Brc1c(CSc2nncc3ccccc23)nc2ccccn12 | -3.37% |
| Cc1nn(C)c(Cl)c1CN1CCC(n2nccc2NC(=O)C2CCCC2)CC1 | 16.4% |
| O=C(Nc1ccnn1C1CCN(C/C=C/c2ccc(F)cc2)CC1)C1CCCC1 | 2.29% |
| COc1ccc(NC(=O)[C@H](NC(=O)[C@@H]2Cc3ccccc3CN2)c2ccccc2)cc1 | 6.92% |

| SMILES | cytotoxicity |
| --- | --- |
| COc1ccc(NS(=O)(=O)c2ccc(NC(C)=O)cc2)cc1OC | 14% |
| CCOc1cccc(/C=N/NC(=S)NCCN2CCOCC2)c1O | 20.7% |
| CC(=O)/C(=N\Nc1ccc(Cl)cc1Cl)Sc1cccc2cccnc12 | 25.7% (active) |
| CCn1c(SCc2ccccc2)nc2cc(OC)c(OC)cc2c1=O | 23.5% |
| CCOC(=O)c1cnc(-n2nc(C)cc2C)nc1NNc1cc(C)nc(-c2ccccc2)n1 | 24% |
| Cc1cc(C)c(SCCc2ccncc2)c(C)c1 | 29.5% (active) |
| Cc1ccsc1C(=O)OCC(=O)c1cc(C)n(CC2CCCO2)c1C (stereo not drawn) | 26.6% (active) |
| CC(C)Oc1ccc(CN2CCC(n3nccc3NC(=O)c3cccnc3)CC2)cc1 | 4.98% |
| COc1ccccc1N1CCN(Cc2cc(OC)c3c(c2)OCO3)CC1 | 22.5% |
| COc1ccc(Cn2c(-c3ccc(Cl)cc3)c[n+]3ccccc23)cc1 | 15.3% |
| COc1ccc(Cc2nnc(N/N=C/c3ccccc3O)[nH]c2=O)cc1OC | 43.8% (active) |
| COc1cccc(-n2cc(C(=O)O)c3ccccc3c2=O)c1 | 25.1% (active) |
| Cc1ccc(C)c(S(=O)(=O)N2CCN(c3ncnc4sccc34)CC2)c1 | 69.2% (active) |
| Cn1c(=O)c2c(nc(NCCc3ccccc3)n2Cc2ccccc2)n(C)c1=O | 34.7% (active) |
| CCCCNc1nc2c(c(=O)n(C)c(=O)n2C)n1Cc1cccc(OC)c1 | 44.5% (active) |
| Cc1cccc2nc(CSc3nc4[nH]ncc4c(=O)n3-c3cccc(Cl)c3)cc(=O)n12 | 20.1% |
| COCCn1c(CN2CCC(Cc3ccccc3)CC2)nc2c1c(=O)n(C)c(=O)n2C | 19.8% |
| N#CC(C#N)=CN=c1ccn(Cc2ccc(Cl)cc2Cl)cc1 | 29.5% (active) |
